Source: PubChem BioAssay (several laboratories)
Yp Topo-I inh: Y. pestis Topo-I inhibition via cleavage products. hit rate 0.064% among 360,000. Y. pestis Topo-I cleavage product accumulation, plate reader. activity, % at 10 µM. AID 504884; in the data active = activity above about 50%, passing the limit was not always enough
PfHsp40 rescue: restores yeast growth despite PfHsp40 toxicity; S. cerevisiae expressing PfHsp40, growth rescue, ATP luminescence; growth rescue, % at 12.5 µM; hit rate 0.68% among 340,000; AID 504582; in the data active = growth rescue above about 28%, passing the limit was not always enough;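 also: yeast W303a lacking pdr1 and pdr3 grown in galactose medium; growth measured after three days at 30 °C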
SSB-PriA inh: blocks PriA binding to SSB C-terminal tail | inhibition, % at 33 µM | hit rate 0.6% among 430,000 | AlphaScreen SSBct-PriA binding, biotinylated peptide | AID 1272365; in the data active = inhibition mostly above about 37%, no sharp cut-off; inactive = mostly below about 20%
PrPC TRFRET: inhibitors of human cell surface prion protein PrPC | P04156 | TR-FRET read-out | inhibition, % at 13.8 µM | hit rate 0.43% among 370,000 | AID 720596; in the data active = inhibition above about 24%
BJeLR viability: kills HRASV12-expressing BJeLR cells; hit rate 0.17% among 300,000; BJeLR (HRASV12) viability, CellTiter-Glo ATP luminescence, 48 h; inhibition, % (concentration not given with the values); in the data active = inhibition above about 50%
PrP UTR inh: suppresses PrP 5' UTR mRNA reporter expression | hit rate 0.35% among 340,000 | inhibition, % (concentration not given with the values) | cell-based PrP 5' UTR mRNA reporter, plate reader | AID 488862; in the data active = inhibition above about 52%
Numbers stand for hits; ! = a repeat was not active. An excerpt weighted towards active compounds, which were near 1.7% of everything screened.

Results for CCN(CC)c1ccc(/C=N/Nc2nc(C)cc(=O)[nH]2)c(O)c1 ?
Yp Topo-I inh: inactive; PfHsp40 rescue: inactive; PrPC TRFRET: inactive; BJeLR viability: 67.4; PrP UTR inh: inactive

What do the screens show for `NC(=S)N/N=C/c1coc2ccc(Br)cc2c1=O`?
Yp Topo-I inh: inactive; PfHsp40 rescue: 38.3; PrPC TRFRET: inactive; BJeLR viability: inactive; PrP UTR inh: inactive

What do the screens show for `COc1cccc(-c2ccc(=O)n(CCCC(=O)NCc3ccccc3Cl)n2)c1`?
SSB-PriA inh: 39

How did Cn1cccc1C(CNC(=O)c1ccc2ccccc2c1)N1CCCC1 (stereo not given) do in these assays?
SSB-PriA inh: 22

What do the screens show for `COc1ccccc1-c1coc2c3c(ccc2c1=O)OCN(C[C@H]1CCCO1)C3`?
SSB-PriA inh: inactive

What do the screens show for `Cc1nc(-c2cccc(NC(=O)COc3ccc(Cl)cc3)c2)cs1`?
Yp Topo-I inh: inactive; PfHsp40 rescue: 56; SSB-PriA inh: inactive; PrPC TRFRET: inactive; BJeLR viability: inactive; PrP UTR inh: inactive

What do the screens show for `COC(=O)C1CN(C#N)N(c2ccc(Cl)cc2)C12c1ccccc1-c1ccccc12` (stereo not given)?
Yp Topo-I inh: inactive; PfHsp40 rescue: inactive; SSB-PriA inh: inactive; BJeLR viability: 83.9; PrP UTR inh: inactive

How did COc1ccc(C)cc1S(=O)(=O)NCCOc1ccc(F)cc1 do in these assays?
SSB-PriA inh: inactive

How did CCc1cccc2sc(N3CCN(C(=O)c4ccc([N+](=O)[O-])o4)CC3)nc12 do in these assays?
Yp Topo-I inh: inactive; PfHsp40 rescue: 39; SSB-PriA inh: inactive; BJeLR viability: inactive; PrP UTR inh: inactive

What do the screens show for `Cc1[nH]c2ccccc2c1C(=O)C(=O)NCc1cc(-c2cccs2)on1`?
SSB-PriA inh: inactive

Results for Cc1ccc(S(=O)(=O)NC23CC4CC(CC(C4)C2)C3)cc1 ?
Yp Topo-I inh: inactive; PfHsp40 rescue: 106.9; SSB-PriA inh: inactive; PrPC TRFRET: inactive; PrP UTR inh: inactive

What do the screens show for `Cn1cccc1/C=N\NC(=O)C1COc2ccc(C(C)(C)C)cc2O1` (stereo not given)?
Yp Topo-I inh: inactive; PfHsp40 rescue: inactive; PrPC TRFRET: inactive; BJeLR viability: inactive; PrP UTR inh: inactive

Results for Cc1nc2cc(NS(=O)(=O)c3ccc(Oc4ccccc4Cl)cc3)ccc2s1 ?
SSB-PriA inh: inactive

Results for CCCNc1nc(C)cc(-c2cc(C(=O)Nc3ccccc3)on2)n1 ?
Yp Topo-I inh: inactive; PfHsp40 rescue: 196; SSB-PriA inh: inactive; PrPC TRFRET: inactive; BJeLR viability: inactive; PrP UTR inh: inactive

What do the screens show for `CCCCc1ccc(C(=O)O)nc1`?
Yp Topo-I inh: inactive; PfHsp40 rescue: inactive; SSB-PriA inh: 87.0; PrPC TRFRET: inactive; PrP UTR inh: inactive

How did Oc1cc(Cl)cc2cccnc12 do in these assays?
SSB-PriA inh: 84.2

What do the screens show for `COc1ccc(-c2noc(CCC(=O)NCc3cccnc3)n2)cc1`?
Yp Topo-I inh: inactive; PfHsp40 rescue: inactive; SSB-PriA inh: inactive; PrPC TRFRET: inactive; BJeLR viability: inactive; PrP UTR inh: inactive

What do the screens show for `COc1ccc(-c2ccc(=O)n(CCCC(=O)Nc3ccc(Cl)cc3)n2)cc1OC`?
SSB-PriA inh: inactive

How did Cc1cc(C(=O)N/N=C/c2ccc(O)c(O)c2O)c(C)n1-c1ccccc1 do in these assays?
Yp Topo-I inh: inactive; PfHsp40 rescue: 87.2; PrPC TRFRET: inactive; BJeLR viability: inactive; PrP UTR inh: inactive

What do the screens show for `Cc1cc2cc(CNC(=O)NC3CCCCC3)ccc2n1C`?
Yp Topo-I inh: inactive; PfHsp40 rescue: inactive; SSB-PriA inh: 44.9!; PrPC TRFRET: inactive; BJeLR viability: inactive; PrP UTR inh: inactive

Results for COC(=O)NCC(C)OC(=O)Nc1cccc(Cl)c1 (stereo not given) ?
Yp Topo-I inh: inactive; PfHsp40 rescue: inactive; SSB-PriA inh: inactive; PrPC TRFRET: inactive; BJeLR viability: inactive; PrP UTR inh: inactive

What do the screens show for `O=C(CCc1csc(NC(=O)NC2CCCCC2)n1)NC1CCN(Cc2ccccc2)CC1`?
SSB-PriA inh: inactive

How did CC1CNC(=CC(=O)c2ccc(Cl)cc2)C(=O)N1 (stereo not given) do in these assays?
SSB-PriA inh: inactive

Results for COc1cccc(NC(=O)NCC2CCN(c3ncccc3C#N)CC2)c1OC ?
SSB-PriA inh: inactive

How did COc1cccc(C(=O)N/N=c2/oc3ccccc3cc2C(N)=O)c1 do in these assays?
Yp Topo-I inh: inactive; PfHsp40 rescue: inactive; PrPC TRFRET: inactive; BJeLR viability: inactive; PrP UTR inh: inactive

How did Cc1c(Cl)cccc1NC(=S)N1CCN(S(=O)(=O)c2cccs2)CC1 do in these assays?
Yp Topo-I inh: inactive; PfHsp40 rescue: inactive; SSB-PriA inh: inactive; PrPC TRFRET: inactive; BJeLR viability: inactive; PrP UTR inh: inactive

What do the screens show for `CCOC(=O)c1ccc(N2C(=O)CC(N3CCC(O)(c4ccc(Br)cc4)CC3)C2=O)cc1` (stereo not given)?
Yp Topo-I inh: inactive; PfHsp40 rescue: inactive; SSB-PriA inh: inactive; PrPC TRFRET: inactive; BJeLR viability: inactive; PrP UTR inh: inactive

What do the screens show for `CC(NCCN(C)C)C1CCC2C3CCc4cc(O)ccc4C3CCC12C` (stereo not given)?
Yp Topo-I inh: inactive; PfHsp40 rescue: 63; SSB-PriA inh: inactive; PrPC TRFRET: inactive; PrP UTR inh: inactive

How did COc1ccc(Cn2c(O)c(/C=N/NC(=O)c3cccnc3)c3ccccc3c2=O)cc1 do in these assays?
Yp Topo-I inh: inactive; PfHsp40 rescue: inconclusive; PrPC TRFRET: inactive; BJeLR viability: inactive; PrP UTR inh: inactive

How did CC(=NNC(=O)CCC(=O)NN=C(C)c1ccc(C)o1)c1ccc(C)o1 do in these assays?
SSB-PriA inh: inactive

How did NC(=O)Cn1nnn(-c2ccc(NC(=O)Nc3ccc(Cl)c(Cl)c3)cc2)c1=O do in these assays?
SSB-PriA inh: inactive

How did CCOc1ccc(C=NNc2ccc(S(=O)(=O)Nc3ccccc3C(=O)O)cc2[N+](=O)[O-])cc1OC do in these assays?
Yp Topo-I inh: inactive; PfHsp40 rescue: inactive; SSB-PriA inh: inactive; PrP UTR inh: inactive

What do the screens show for `CCCN1CCCc2cc(CCNS(=O)(=O)c3cc(OC)ccc3OC)ccc21`?
SSB-PriA inh: 43

How did O=C(Cc1ccc(F)cc1)N(c1ccc(Br)cc1)C1C=CS(=O)(=O)C1 (stereo not given) do in these assays?
SSB-PriA inh: inactive

Results for O=C1c2cccc3cccc(c23)C(=O)N1CC1CCN(CC(O)COc2ccc3ccccc3c2)CC1 (stereo not given) ?
Yp Topo-I inh: inactive; PfHsp40 rescue: inactive; SSB-PriA inh: 45; PrPC TRFRET: inactive; BJeLR viability: inactive; PrP UTR inh: inactive

Results for Oc1ccc2c3c1O[C@H]1c4oc5ccccc5c4C[C@@]4(O)[C@@H](C2)N(CC2CC2)CC[C@]314 ?
Yp Topo-I inh: inactive; PfHsp40 rescue: 34.0; SSB-PriA inh: inactive; PrPC TRFRET: inactive; BJeLR viability: inactive; PrP UTR inh: inactive
